PubChem BioAssay (NCATS)
Results filed as inconclusive are left out. Active and inactive are the calls of the source. Calls follow the shape of the dose curve; as a rule, active = well fitted inhibition curve with a large enough effect; inconclusive = small, poorly fitted or top-dose-only effect; inactive = flat fitted curve, though single readings scatter.

Each compound was assayed against Lysine-specific demethylase 5B (Homo sapiens) (UniProt Q9UGL1) (assay: Optimization screen for KDM5B Histone Demethylases FDH coupled qHTS against the LOPAC library (AID 1347166)). Settings: KDM5B demethylation, FDH-coupled NADH fluorescence (FDH is formaldehyde dehydrogenase); series mostly up to 57.5 µM.
Sequence of Lysine-specific demethylase 5B (Homo sapiens) (Q9UGL1 whole entry, looked up): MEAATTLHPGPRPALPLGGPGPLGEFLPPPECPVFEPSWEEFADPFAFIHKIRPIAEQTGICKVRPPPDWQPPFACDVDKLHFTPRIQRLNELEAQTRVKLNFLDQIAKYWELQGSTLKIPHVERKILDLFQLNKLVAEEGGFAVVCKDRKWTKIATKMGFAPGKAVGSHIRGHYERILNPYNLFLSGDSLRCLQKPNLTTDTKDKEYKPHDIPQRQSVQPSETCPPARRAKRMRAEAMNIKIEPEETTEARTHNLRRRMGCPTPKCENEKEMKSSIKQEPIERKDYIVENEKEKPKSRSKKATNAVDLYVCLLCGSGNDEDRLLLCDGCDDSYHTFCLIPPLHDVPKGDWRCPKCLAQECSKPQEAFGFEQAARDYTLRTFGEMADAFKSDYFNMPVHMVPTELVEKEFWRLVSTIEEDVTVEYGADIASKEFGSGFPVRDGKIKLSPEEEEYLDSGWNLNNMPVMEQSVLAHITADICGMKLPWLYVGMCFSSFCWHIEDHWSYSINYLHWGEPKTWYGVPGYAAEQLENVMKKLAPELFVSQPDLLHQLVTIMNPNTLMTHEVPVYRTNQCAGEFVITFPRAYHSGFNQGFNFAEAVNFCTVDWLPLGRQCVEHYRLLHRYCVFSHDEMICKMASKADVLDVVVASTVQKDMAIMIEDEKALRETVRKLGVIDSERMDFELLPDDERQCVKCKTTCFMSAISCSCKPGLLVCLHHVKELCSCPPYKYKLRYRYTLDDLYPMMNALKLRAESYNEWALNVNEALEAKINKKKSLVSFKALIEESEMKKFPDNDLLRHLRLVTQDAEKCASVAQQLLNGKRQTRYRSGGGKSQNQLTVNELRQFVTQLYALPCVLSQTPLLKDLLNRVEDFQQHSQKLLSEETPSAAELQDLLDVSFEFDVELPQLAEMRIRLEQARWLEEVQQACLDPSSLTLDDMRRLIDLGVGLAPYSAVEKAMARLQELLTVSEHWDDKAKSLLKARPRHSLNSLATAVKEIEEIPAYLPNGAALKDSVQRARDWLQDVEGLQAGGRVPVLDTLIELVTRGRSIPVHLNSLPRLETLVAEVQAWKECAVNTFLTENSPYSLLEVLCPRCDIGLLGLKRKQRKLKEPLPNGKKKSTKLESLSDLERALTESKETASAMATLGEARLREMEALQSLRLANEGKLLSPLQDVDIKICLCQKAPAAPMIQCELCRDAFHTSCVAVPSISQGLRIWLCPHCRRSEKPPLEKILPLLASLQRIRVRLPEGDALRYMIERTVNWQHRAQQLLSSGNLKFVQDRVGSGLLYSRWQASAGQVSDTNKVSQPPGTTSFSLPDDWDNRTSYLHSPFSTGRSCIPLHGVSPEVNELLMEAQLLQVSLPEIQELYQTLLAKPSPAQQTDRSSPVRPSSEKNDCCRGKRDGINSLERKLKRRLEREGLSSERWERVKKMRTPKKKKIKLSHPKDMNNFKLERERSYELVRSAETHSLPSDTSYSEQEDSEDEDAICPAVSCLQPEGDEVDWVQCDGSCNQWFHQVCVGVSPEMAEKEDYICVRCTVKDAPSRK
From the text: Assay Submitter (PI): Qin Yan, Ph.D. (Yale University) and Xiaodong Cheng, Ph.D. (MD Anderson)
This project was funded as part of the NCI NEXT Program and Chemical Biology Consortium (CBC)
The histone demethylases, KDM5A and KDM5B catalyze the demethylation of lysine 4 on histone H3 (H3K4me3/2). They
are overexpressed in a variety of cancers and have been implicated in cancer cell growth, metastasis, drug resistance, and tumor growth. KDM5A is amplified and overexpressed in breast and gastric cancer; and is translocated in leukemia. While KDM5B is highly expressed in human mammary tumors and breast cancer cell lines, but not in normal adult breast tissue. Moreover, knockdown of KDM5B leads to upregulation of tumor suppressor genes, including BRCA1. The goal of this project is to employ qHTS to identify selective small molecule inhibitors of KDM5A/B demethylase activity to better understand the role of KDM5 in cancer and to develop novel therapies.
We employed an FDH-coupled assay previously reported by Sakurai et al. to monitor in vitro KDM5 demethylase activity. Compounds showing dose response inhibition are re-acquired, validated, and tested for non-specific interference with the formaldehyde dehydrogenase (FDH) counterscreen. True inhibitors are validated using an AlphaLisa secondary screen, which employs an H3K4(me2-1)-specific antibody to monitor demethylation of a biotin-tagged H3K4(me3) peptide substrate. Inhibitors are profiled against KDM4A and KDM6A AlphaLisa counterscreens to determine level of demethylase specificity; and against the TruHits counterscreen to eliminate non-specific inhibitory activity on the AlphaLISA detection method. Selective inhibitors identified from the primary and secondary screening are tested in cells using immunofluorescence to monitor global H3K4 tri-methylation as a measure of KDM5A/B inhibition. This assay is run against the NCGC Lopac collection of about 1,200 compounds to evaluate its amenability to quantitative High Throughput Screening (qHTS) platform.
Early Translation Branch (ETB)
National Center for Advancing Translational Sciences (NCATS), Rockville, MD
National Institute of Health (NIH), Bethesda, Maryland
[1] Sakurai, M et al. A miniaturized screen for inhibitors of Jumonji histone demethylases. Mol Biosyst. 2010 Feb;6(2):357-64. doi: 10.1039/b912993f. Epub 2009 Oct 8.
1536-well Black, solid bottom, medium binding assay plate is purchased from Greiner Bio-one. The enzymes (KDM5B) and substrate (H3K4me3/2) are provided by the principal investigators. The buffer for this assay is composed of 50mM HEPES at pH 7.5 with 0.01% Tween-20.
FDH coupled qHTS protocol:
Three microliter enzyme mix (buffer + 200nM KDM5BDeltaAP final concentration) is dispensed into the assay plate using the BioRAPTR Flying Reagent Dispenser (FRD; Beckton-Dickenson). Compound (at various final concentration) and control solution is pin transferred to the assay plate using the Kalypsys 1536-pin tool apparatus. The assay plate is incubated for 10 min at room temperature followed by addition of 1uL substrate mix (buffer + 100uM ascorbic acid, 50uM ferrous ammonium sulfate, 12.5uM H3K4Me3, 25uM a-ketoglutarate, 0.25 mM NAD+, 0.25 U/mL formaldehyde dehydrogenase using the FRD yielding a total reaction volume of 4 uL. Initial fluorescence (Read1) is detected using the PerkinElmer ViewLux plate reader equipped with 340 nm excitation and 450 nm emission filters. The final fluorescence (Read2) signal is obtained after 30 min of room temperature incubation. Delta RFU is calculated (Read2 - Read1) and is used to generated dose response curves
In the case of `C[C@]12CC[C@@H]3c4ccc(O)cc4CC[C@H]3[C@@H]1CCC2=O`, the outcome was “inactive”.
`CN(C)CCCN1c2ccccc2CCc2ccccc21` was tested, and the outcome was “inactive”.
For `C[C@](N)(Cc1ccc(O)cc1)C(=O)O`, the outcome was “inactive”.
For `CCN(CC)C(C)CN1c2ccccc2Sc2ccccc21` (stereo not given), the outcome was “inactive”.
With `CC(C)(C(=O)O)c1ccc(C(O)CCCN2CCC(C(O)(c3ccccc3)c3ccccc3)CC2)cc1` (stereo not given) the outcome was “inactive”.
`CC(C(O)c1ccc(O)cc1)N1CCC(Cc2ccccc2)CC1` (stereo not given) was tested, and the outcome was “inactive”.
With `Nc1ncnc2c1ncn2[C@@H]1O[C@H](CO)[C@@H](O)[C@H]1O` the outcome was “inactive”.
For `CC[C@H]1CN2CCc3cc(OC)c(OC)cc3[C@@H]2C[C@@H]1C[C@H]1NCCc2cc(OC)c(OC)cc21`, the outcome was “inactive”.
For `CC(C)(C)[C@]1(O)CCN2C[C@H]3c4ccccc4CCc4cccc(c43)[C@@H]2C1`, the outcome was “inactive”.
With `Nc1cc(=O)[nH]c(N)n1` the outcome was “inactive”.
`COCCOC(=O)C1=C(C)NC(C)=C(C(=O)OC/C=C/c2ccccc2)C1c1cccc([N+](=O)[O-])c1` (stereo not given) was tested, and the outcome was “inactive”.
`NC(N)=NCCC[C@H](N)C(=O)O` was tested, and the outcome was “inactive”.
In the case of `CCCCCCCCCCCCCCCC(=O)NCCO`, the outcome was “inactive”.
In the case of `CSc1ccc2c(c1)C(N1CCN(C)CC1)Cc1ccccc1S2` (stereo not given), the outcome was “inactive”.
`CC(C)C(=O)c1c(C(C)C)nn2ccccc12` was tested, and the outcome was “inactive”.
In the case of `CC1=C(/C=C/C(C)=C/C=C/C(C)=C/C(=O)O)C(C)(C)CCC1`, the outcome was “inactive”.
`CN(C)CCOC(C)(c1ccccc1)c1ccccn1` (stereo not given) was tested, and the outcome was “inactive”.
With `OCCN1CCN(CCCN2c3ccccc3Sc3ccc(Cl)cc32)CC1` the outcome was “inactive”.
With `CCN(CC)CCNC(=O)c1cc(Cl)c(N)cc1OC` the outcome was “inactive”.
With `CNCCC(Oc1ccc(C(F)(F)F)cc1)c1ccccc1` (stereo not given) the outcome was “inactive”.
With `CCCn1cnc2c1c(=O)n(CCCCC(C)=O)c(=O)n2C` the outcome was “inactive”.
For `CN(C)CCC=C1c2ccccc2CCc2ccccc21`, the outcome was “inactive”.
`CN(C)CCCN1c2ccccc2Sc2ccc(Cl)cc21` was tested, and the outcome was “inactive”.
`CSc1ccc2c(c1)N(CCC1CCCCN1C)c1ccccc1S2` (stereo not given) was tested, and the outcome was “inactive”.
For `CCN(CC)CCOC(=O)C1(C2CCCCC2)CCCCC1`, the outcome was “inactive”.
In the case of `CN1CCN(C2Cc3ccccc3Sc3ccc(Cl)cc32)CC1` (stereo not given), the outcome was “inactive”.
`CC(CN1c2ccccc2Sc2ccccc21)N(C)C` (stereo not given) was tested, and the outcome was “inactive”.
`CN(C)CC[C@@H](c1ccc(Cl)cc1)c1ccccn1` was tested, and the outcome was “inactive”.
`C#CCN(C)Cc1ccccc1` was tested, and the outcome was “inactive”.
For `NC(=O)c1ncn([C@@H]2O[C@H](CO)[C@@H](O)[C@H]2O)n1`, the outcome was “inactive”.
`O=C1N=C(O)CN1/N=C/c1ccc(-c2ccc([N+](=O)[O-])cc2)o1` was tested, and the outcome was “inactive”.
`CNC(=O)Oc1ccc2c(c1)[C@]1(C)CCN(C)[C@@H]1N2C` was tested, and the outcome was “inactive”.
With `CC1=C(CC(=O)O)c2cc(F)ccc2/C1=C\c1ccc(S(C)(=O)=O)cc1` the outcome was “inactive”.
For `CC(C)(C)c1onc(OCP(=O)(O)O)c1CC(N)C(=O)O` (stereo not given), the outcome was “inactive”.
`C[C@]12C[C@H](O)[C@H]3[C@@H](CCC4=CC(=O)CC[C@@]43C)[C@@H]1CC[C@@H]2C(=O)CO` was tested, and the outcome was “inactive”.
In the case of `COc1ccc(Cl)cc1C(=O)NCCc1ccc(S(=O)(=O)NC(=O)NC2CCCCC2)cc1`, the outcome was “inactive”.
`CC(=O)OCC(=O)[C@@]1(O)CC[C@H]2[C@@H]3CCC4=CC(=O)CC[C@]4(C)[C@H]3C(=O)C[C@@]21C` was tested, and the outcome was “inactive”.
In the case of `CC(CN(C)C)CN1c2ccccc2CCc2ccccc21` (stereo not given), the outcome was “inactive”.
For `NC1CCN(c2cccc(Cl)n2)CC1`, the outcome was “inactive”.
In the case of `N=c1c[n+](N2CCOCC2)[n-]o1`, the outcome was “inactive”.
